Assays:
Experiment in all cases: DAPPL (digital affinity profiling via proximity ligation, sequencing); 10 mM Tris-HCl pH 7.5, 50 mM NaCl, 1 mM DTT, 4% glycerol, room temperature, 30 min; GST-TFs on glutathione beads, 16-mer random dsDNA library, 0.1% formaldehyde crosslink after washing; high values mean tight binding
FEV = target: T1, FEV (Homo sapiens, UniProt Q99581 1-238); conditions: protein: recombinant; tags: N-terminal GST; dsDNA, one strand shown
T1 sequence: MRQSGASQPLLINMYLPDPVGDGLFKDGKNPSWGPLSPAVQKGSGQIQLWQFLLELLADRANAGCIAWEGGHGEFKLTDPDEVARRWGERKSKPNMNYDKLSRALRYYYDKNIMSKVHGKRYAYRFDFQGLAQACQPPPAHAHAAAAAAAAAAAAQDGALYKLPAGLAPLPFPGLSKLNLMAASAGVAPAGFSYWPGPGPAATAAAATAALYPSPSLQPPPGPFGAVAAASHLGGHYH
In short: (§1)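 Binding signal is defined as a hexamer's read frequency for one factor over its frequency for the tag-only sample. To obtain reads, GST-fused human transcription factors were expressed in yeast, captured on glutathione beads, barcoded with DNA and pooled with that sample. Pools met 200 nmole of a 16-mer random double-stranded DNA library in Tris/NaCl/DTT/glycerol buffer for 30 min at room temperature before washing, 0.1% formaldehyde crosslinking, proximity ligation (BsaI/T4 ligase, 1 h, 37 °C), PCR and Illumina NextSeq500 sequencing.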

ETV5 = ETV5 (Homo sapiens, UniProt P41161 1-510); conditions: protein: recombinant; tags: N-terminal GST; dsDNA, one strand shown
Chain of ETV5 (P41161 whole entry): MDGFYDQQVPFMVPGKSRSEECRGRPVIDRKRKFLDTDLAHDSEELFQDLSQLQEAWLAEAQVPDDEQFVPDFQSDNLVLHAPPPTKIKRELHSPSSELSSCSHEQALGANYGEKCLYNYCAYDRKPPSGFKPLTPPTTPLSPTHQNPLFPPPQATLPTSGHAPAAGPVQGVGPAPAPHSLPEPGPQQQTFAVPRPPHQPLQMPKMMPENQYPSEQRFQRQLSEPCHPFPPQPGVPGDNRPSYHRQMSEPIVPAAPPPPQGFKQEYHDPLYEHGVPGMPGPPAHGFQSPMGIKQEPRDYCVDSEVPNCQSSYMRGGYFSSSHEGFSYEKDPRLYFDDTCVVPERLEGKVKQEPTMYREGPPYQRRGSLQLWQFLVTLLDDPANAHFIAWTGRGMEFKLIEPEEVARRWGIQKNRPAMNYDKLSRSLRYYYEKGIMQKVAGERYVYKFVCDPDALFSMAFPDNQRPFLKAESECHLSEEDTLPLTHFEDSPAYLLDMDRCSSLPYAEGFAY
In short: as §1

HSF1 = HSF1 (Homo sapiens, UniProt Q00613 1-529); conditions: protein: recombinant; tags: N-terminal GST; chain copies: 3; dsDNA, one strand shown
Chain of HSF1 (Q00613 whole entry): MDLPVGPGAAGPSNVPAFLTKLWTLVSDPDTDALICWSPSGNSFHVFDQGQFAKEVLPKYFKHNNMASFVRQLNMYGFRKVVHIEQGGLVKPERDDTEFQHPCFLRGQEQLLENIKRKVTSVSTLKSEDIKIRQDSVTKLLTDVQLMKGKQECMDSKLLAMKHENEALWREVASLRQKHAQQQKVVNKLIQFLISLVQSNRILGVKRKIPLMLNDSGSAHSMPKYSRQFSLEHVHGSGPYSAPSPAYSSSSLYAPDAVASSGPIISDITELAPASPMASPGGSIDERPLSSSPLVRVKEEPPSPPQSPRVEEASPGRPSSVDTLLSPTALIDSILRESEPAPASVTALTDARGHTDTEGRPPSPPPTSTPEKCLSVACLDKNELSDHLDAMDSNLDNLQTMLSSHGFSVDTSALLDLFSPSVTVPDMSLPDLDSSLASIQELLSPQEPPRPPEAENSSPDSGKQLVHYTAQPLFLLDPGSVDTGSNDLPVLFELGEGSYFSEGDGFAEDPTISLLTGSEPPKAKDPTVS
In short: as §1

SPIC = target: T2, SPIC (Homo sapiens, UniProt Q8N5J4 1-248); conditions: protein: recombinant; tags: N-terminal GST; dsDNA, one strand shown
T2 sequence: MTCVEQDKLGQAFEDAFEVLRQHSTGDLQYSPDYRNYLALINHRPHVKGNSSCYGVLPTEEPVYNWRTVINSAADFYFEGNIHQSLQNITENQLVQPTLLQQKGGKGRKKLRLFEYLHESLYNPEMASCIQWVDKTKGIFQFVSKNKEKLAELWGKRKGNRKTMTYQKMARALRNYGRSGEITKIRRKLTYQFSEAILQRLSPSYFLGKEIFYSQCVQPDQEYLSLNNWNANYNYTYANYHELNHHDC
In short: as §1

ELF4 = ELF4 (Homo sapiens, UniProt Q99607 1-663); conditions: protein: recombinant; tags: N-terminal GST; dsDNA, one strand shown
Chain of ELF4 (Q99607 whole entry): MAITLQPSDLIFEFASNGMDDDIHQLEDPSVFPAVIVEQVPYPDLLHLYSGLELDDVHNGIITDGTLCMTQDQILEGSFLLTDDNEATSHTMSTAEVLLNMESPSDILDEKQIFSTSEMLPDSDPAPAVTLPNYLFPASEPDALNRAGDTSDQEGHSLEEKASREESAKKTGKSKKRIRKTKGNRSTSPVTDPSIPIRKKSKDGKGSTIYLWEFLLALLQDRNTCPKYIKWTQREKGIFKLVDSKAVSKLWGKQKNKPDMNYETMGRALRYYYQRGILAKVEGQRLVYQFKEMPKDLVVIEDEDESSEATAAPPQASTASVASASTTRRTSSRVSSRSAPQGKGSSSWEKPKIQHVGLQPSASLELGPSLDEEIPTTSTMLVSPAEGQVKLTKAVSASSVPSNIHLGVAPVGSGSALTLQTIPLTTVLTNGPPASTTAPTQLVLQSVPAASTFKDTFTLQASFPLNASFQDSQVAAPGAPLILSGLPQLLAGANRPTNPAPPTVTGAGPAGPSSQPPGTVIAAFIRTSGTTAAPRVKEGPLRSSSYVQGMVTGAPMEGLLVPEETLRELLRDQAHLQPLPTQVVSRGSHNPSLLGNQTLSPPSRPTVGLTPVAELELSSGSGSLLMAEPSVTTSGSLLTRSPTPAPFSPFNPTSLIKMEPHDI
In short: as §1

ELK4 = target: T3, ELK4 (Homo sapiens, UniProt P28324-2 1-405); conditions: protein: recombinant; tags: N-terminal GST; dsDNA, one strand shown
T3 sequence: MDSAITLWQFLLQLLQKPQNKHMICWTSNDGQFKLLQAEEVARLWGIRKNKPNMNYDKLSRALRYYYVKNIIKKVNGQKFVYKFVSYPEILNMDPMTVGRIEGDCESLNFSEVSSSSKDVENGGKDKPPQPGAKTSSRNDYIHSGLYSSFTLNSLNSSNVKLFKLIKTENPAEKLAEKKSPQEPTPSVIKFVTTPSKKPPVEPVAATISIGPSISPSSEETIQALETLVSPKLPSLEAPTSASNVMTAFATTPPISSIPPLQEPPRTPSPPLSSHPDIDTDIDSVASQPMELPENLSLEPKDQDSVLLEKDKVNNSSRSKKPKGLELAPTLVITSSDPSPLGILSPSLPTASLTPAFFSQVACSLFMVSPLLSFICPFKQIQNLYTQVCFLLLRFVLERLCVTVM
In short: as §1

ETV2 = target: T4, ETV2 (Homo sapiens, UniProt O00321 1-342); conditions: protein: recombinant; tags: N-terminal GST; dsDNA, one strand shown
T4 sequence: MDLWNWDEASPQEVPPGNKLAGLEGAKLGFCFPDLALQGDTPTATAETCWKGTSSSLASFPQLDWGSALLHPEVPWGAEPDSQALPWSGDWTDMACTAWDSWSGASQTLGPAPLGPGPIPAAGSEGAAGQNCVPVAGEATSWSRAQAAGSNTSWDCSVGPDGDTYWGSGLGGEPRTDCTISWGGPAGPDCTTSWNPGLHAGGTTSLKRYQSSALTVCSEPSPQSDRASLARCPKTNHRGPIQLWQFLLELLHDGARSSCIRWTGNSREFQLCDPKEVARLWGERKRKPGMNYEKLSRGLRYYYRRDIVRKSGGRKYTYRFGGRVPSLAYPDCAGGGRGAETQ
In short: as §1

ELF3 = target: T5, ELF3 (Homo sapiens, UniProt P78545 1-371); conditions: protein: recombinant; tags: N-terminal GST; dsDNA, one strand shown
T5 sequence: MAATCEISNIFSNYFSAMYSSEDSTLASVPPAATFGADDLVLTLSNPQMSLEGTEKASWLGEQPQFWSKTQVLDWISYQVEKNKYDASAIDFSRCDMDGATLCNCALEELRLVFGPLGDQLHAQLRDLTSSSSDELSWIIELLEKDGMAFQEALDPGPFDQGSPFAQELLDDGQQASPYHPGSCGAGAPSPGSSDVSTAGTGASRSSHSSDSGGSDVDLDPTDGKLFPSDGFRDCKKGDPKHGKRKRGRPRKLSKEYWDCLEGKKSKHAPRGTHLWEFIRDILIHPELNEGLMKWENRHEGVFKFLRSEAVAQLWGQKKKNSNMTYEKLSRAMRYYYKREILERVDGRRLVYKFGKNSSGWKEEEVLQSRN
In short: as §1

CRX = CRX (Homo sapiens, UniProt O43186 1-299); conditions: protein: recombinant; tags: N-terminal GST; dsDNA, one strand shown
Chain of CRX (O43186 whole entry): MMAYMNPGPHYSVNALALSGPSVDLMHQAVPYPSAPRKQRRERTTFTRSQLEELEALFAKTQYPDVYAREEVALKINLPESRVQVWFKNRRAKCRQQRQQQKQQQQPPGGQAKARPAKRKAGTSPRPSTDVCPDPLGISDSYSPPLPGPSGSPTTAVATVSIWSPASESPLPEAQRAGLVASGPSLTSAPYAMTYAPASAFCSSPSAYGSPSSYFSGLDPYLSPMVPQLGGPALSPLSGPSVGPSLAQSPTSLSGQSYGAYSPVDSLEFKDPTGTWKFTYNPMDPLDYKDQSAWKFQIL
In short: as §1

ETV1 = ETV1 (Homo sapiens, UniProt P50549 1-477); conditions: protein: recombinant; tags: N-terminal GST; dsDNA, one strand shown
Chain of ETV1 (P50549 whole entry): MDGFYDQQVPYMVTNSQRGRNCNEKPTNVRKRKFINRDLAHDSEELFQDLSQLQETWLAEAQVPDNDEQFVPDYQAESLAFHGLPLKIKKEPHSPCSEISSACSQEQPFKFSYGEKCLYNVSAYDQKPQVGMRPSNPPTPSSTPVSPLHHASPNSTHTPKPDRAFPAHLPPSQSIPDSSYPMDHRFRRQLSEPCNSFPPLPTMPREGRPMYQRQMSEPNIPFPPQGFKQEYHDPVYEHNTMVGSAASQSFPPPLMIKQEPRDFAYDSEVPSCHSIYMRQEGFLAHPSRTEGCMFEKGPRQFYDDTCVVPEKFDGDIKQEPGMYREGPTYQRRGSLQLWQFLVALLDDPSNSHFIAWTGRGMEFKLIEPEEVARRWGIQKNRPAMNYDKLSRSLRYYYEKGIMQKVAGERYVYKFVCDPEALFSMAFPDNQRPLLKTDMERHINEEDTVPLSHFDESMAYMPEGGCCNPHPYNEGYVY
In short: as §1

ERF = target: T6, ERF (Homo sapiens, UniProt P50548 1-548); conditions: protein: recombinant; tags: N-terminal GST; dsDNA, one strand shown
T6 sequence: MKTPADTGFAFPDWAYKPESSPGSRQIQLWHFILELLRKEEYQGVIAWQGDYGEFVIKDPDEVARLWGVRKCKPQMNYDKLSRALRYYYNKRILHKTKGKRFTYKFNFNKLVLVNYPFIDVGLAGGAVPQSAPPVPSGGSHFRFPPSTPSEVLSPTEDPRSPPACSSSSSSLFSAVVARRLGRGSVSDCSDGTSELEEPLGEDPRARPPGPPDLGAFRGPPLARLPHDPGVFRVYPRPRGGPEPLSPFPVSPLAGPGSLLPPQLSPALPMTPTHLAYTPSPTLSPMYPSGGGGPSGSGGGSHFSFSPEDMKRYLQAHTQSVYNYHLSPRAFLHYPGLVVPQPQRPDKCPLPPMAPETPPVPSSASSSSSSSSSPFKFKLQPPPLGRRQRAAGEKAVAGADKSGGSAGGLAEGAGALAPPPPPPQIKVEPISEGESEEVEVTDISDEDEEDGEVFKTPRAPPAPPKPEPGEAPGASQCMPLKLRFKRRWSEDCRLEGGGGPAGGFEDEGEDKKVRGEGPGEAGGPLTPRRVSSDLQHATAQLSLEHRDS
In short: as §1

ETV3L = target: T7, ETV3L (Homo sapiens, UniProt Q6ZN32 1-361); conditions: protein: recombinant; tags: N-terminal GST; dsDNA, one strand shown
T7 sequence: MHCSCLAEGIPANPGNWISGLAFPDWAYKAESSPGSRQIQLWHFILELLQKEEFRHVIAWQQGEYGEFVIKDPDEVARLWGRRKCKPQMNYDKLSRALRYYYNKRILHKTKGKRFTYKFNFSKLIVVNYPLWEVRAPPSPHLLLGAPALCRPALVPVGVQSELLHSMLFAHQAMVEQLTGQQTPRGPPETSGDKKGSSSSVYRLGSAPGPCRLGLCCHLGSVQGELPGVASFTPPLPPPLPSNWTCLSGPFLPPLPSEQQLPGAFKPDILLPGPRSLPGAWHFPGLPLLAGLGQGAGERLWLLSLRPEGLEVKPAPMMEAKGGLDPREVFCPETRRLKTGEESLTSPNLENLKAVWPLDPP
In short: as §1

ETS2 = target: T8, ETS2 (Homo sapiens, UniProt P15036 1-469); conditions: protein: recombinant; tags: N-terminal GST; dsDNA, one strand shown
T8 sequence: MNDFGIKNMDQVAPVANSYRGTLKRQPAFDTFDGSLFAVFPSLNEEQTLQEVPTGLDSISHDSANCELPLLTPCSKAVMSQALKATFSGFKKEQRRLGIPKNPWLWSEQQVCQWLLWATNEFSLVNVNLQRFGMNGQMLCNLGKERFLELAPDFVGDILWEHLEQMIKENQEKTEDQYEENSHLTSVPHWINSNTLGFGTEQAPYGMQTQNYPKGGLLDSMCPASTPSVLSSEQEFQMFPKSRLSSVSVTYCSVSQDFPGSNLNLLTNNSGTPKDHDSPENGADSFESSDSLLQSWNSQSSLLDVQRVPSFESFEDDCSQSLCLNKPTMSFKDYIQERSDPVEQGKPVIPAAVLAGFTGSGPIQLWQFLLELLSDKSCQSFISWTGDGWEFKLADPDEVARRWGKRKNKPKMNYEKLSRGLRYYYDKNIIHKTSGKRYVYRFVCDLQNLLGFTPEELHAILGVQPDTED
In short: as §1

SPDEF = target: T9, SPDEF (Homo sapiens, UniProt O95238 1-335); conditions: protein: recombinant; tags: N-terminal GST; dsDNA, one strand shown
T9 sequence: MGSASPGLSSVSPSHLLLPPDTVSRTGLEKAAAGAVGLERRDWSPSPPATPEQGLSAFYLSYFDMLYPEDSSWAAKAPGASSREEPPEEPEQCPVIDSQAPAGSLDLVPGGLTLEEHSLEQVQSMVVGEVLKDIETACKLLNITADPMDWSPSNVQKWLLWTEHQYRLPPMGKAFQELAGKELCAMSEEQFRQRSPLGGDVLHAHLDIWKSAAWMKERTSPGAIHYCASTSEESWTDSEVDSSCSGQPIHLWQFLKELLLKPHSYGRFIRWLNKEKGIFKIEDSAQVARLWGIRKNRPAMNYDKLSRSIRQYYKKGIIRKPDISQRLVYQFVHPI
In short: as §1

ETV7 = target: T10, ETV7 (Homo sapiens, UniProt Q9Y603 1-341); conditions: protein: recombinant; tags: N-terminal GST; dsDNA, one strand shown
T10 sequence: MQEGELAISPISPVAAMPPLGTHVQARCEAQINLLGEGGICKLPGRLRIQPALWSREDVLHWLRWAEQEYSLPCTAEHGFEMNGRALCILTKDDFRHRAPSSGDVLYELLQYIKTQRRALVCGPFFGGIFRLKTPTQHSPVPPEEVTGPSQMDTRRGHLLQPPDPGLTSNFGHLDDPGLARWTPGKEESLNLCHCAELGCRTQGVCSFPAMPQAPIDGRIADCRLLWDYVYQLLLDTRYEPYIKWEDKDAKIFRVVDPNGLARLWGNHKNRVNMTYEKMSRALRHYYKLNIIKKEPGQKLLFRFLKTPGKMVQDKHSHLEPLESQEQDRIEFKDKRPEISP
In short: as §1

ELF5 = target: T11, ELF5 (Homo sapiens, UniProt Q9UKW6-2 1-255); conditions: protein: recombinant; tags: N-terminal GST; dsDNA, one strand shown
T11 sequence: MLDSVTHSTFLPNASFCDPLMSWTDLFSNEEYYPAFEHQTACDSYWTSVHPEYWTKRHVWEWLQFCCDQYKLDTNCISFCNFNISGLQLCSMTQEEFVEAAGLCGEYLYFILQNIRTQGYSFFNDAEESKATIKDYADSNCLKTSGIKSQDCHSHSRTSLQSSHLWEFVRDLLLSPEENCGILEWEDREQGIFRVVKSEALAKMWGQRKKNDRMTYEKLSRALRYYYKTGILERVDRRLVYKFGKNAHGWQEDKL
In short: as §1

ETV3 = target: T12, ETV3 (Homo sapiens, UniProt P41162-2 1-143); conditions: protein: recombinant; tags: N-terminal GST; dsDNA, one strand shown
T12 sequence: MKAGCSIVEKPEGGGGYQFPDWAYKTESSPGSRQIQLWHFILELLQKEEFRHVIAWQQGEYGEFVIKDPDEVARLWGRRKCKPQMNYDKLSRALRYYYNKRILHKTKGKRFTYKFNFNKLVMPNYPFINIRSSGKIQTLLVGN
In short: as §1

ETV6 = ETV6 (Homo sapiens, UniProt P41212 1-452); conditions: protein: recombinant; tags: N-terminal GST; dsDNA, one strand shown
Chain of ETV6 (P41212 whole entry): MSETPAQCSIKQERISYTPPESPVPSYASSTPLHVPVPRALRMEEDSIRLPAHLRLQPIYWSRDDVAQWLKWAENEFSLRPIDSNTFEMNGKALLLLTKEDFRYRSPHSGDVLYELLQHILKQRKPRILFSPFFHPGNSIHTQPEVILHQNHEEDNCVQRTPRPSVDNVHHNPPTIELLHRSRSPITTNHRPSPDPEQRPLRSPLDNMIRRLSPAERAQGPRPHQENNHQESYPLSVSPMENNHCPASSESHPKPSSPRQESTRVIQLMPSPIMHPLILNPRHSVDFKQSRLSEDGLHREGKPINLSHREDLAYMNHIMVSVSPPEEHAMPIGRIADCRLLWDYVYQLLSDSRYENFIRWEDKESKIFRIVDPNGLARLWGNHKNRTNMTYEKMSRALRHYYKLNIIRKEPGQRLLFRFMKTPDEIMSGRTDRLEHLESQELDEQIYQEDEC
In short: as §1

GACCTA
binding signal (FEV): 1.17 fold enrichment (6-mer frequency, TF over GST control)
binding signal (ETV5): 1.2 fold enrichment (6-mer frequency, TF over GST control)
binding signal (HSF1): 1.06 fold enrichment (6-mer frequency, TF over GST control)
binding signal (SPIC): 1.18 fold enrichment (6-mer frequency, TF over GST control)
binding signal (ELF4): 1.24 fold enrichment (6-mer frequency, TF over GST control)
binding signal (ELK4): 1.14 fold enrichment (6-mer frequency, TF over GST control)
binding signal (ETV2): 1.26 fold enrichment (6-mer frequency, TF over GST control)
binding signal (ELF3): 1.06 fold enrichment (6-mer frequency, TF over GST control)
binding signal (CRX): 1.07 fold enrichment (6-mer frequency, TF over GST control)
binding signal (ETV1): 1.16 fold enrichment (6-mer frequency, TF over GST control)
binding signal (ERF): 1.09 fold enrichment (6-mer frequency, TF over GST control)
binding signal (ETV3L): 1.31 fold enrichment (6-mer frequency, TF over GST control)
binding signal (ETS2): 1.19 fold enrichment (6-mer frequency, TF over GST control)
binding signal (SPDEF): 1.13 fold enrichment (6-mer frequency, TF over GST control)
binding signal (ETV7): 1.2 fold enrichment (6-mer frequency, TF over GST control)
binding signal (ELF5): 1.15 fold enrichment (6-mer frequency, TF over GST control)
binding signal (ETV3): 1.07 fold enrichment (6-mer frequency, TF over GST control)
binding signal (ETV6): 1.22 fold enrichment (6-mer frequency, TF over GST control)

Source: PMC7862700, “An all-to-all approach to the identification of sequence-specific readers for epigenetic DNA modifications on cytosine”
